High-throughput results: PubChem BioAssay, National Center for Advancing Translational Sciences (NCATS)
Many of the other results were omitted from the sample, so hits are more common in it than they were.
Methyltransferases: Primary Screen for Target Class Profiling of Small Molecule Inhibitors of Methyltransferases; 25,000 compounds, 3.9% hits; purified enzyme, MTase-Glo SAH luminescence; active compounds read low; calls only at 40 µM; AID 1745853, 2022; call rule not given here
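Each enzyme was assayed with SAM and its substrate. SAH formation detected by MTase-Glo luminescence; single-point 40 uM screen[…].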
MTase-Glo ctr: counter-screen for methyltransferase inhibitors: coupling enzymes without methyltransferase; shares compounds with Methyltransferases; MTase-Glo coupled enzymes, SAH conversion luminescence, no MTase; Potency, µM (series often up to 57.3 µM), for inactives: at the highest dose activity change, negative = inhibition, most hits filed as inhibitors; 180 compounds, 6% hits; active = well fitted inhibition curve with a large enough effect; also: potency is read from the fitted curve at half-maximal effect
Starred values were filed as active, the others as inactive; [ ] = another dose, or the depositor's remark. % is scaled to controls: 0 for no effect and ±100 for the full control effect.

For CCOCCCNC(=O)N1Cc2ccccc2-n2cccc2C1c1ccc(OCC)cc1 (stereo unspecified) the results were Methyltransferases inactive.
Screening O=c1ccc2[nH]cc(C3=CCNCC3)c2[nH]1 returned Methyltransferases active.
`COC(=O)c1cccc(NC(=O)N2Cc3ccccc3-n3cccc3C2c2cccc(Cl)c2)c1` (stereo unspecified) gave Methyltransferases inactive.
For CC1c2cccn2-c2ccccc2CN1C(=O)Nc1ccccc1Br (stereo unspecified) the results were Methyltransferases inactive.
For COc1ccc(C)cc1NC(=O)N1Cc2ccccc2-n2cccc2C1c1ccc(C)cc1 (stereo unspecified) the results were Methyltransferases inactive.
For c1cncc(C2=NOC3(CCN(C4COC4)CC3)C2)c1 the results were Methyltransferases inactive.
`CC[C@@H](CO)NC(=O)[C@@H]1C=C2c3cccc4c3c(cn4C)C[C@H]2N(C)C1` gave Methyltransferases active.
For CCc1ccc(C2c3cccn3-c3ccccc3CN2C(=O)Nc2cccc(C)c2)cc1 (stereo unspecified) the results were Methyltransferases inactive.
`C[C@H]1O[C@@H](n2cnc3c(N)ncnc32)C[C@@H]1O` gave Methyltransferases inactive.
Cc1ccc(C2c3cccn3-c3ccccc3CN2C(=O)Nc2cc(Cl)ccc2C)cc1 (stereo unspecified) was read as Methyltransferases inactive.
`O=C(Nc1ccc2n(c1=O)C[C@H]1C[C@@H]2CN(c2ncccn2)C1)c1ccccc1` gave Methyltransferases inactive.
For CC1c2cccn2-c2ccccc2CN1C(=O)NC1CCCC1 (stereo unspecified) the results were Methyltransferases inactive.
`CC[C@H]1CN2CC[C@H]1C[C@@H]2CNCc1ccc(-c2ccccc2)cc1` gave Methyltransferases active and MTase-Glo ctr 2%[85.7 µM].
Screening C=C[C@H]1[C@H](O[C@@H]2O[C@H](CO)[C@@H](O)[C@H](O)[C@H]2O)OC=C2C(=O)OCC[C@H]21 returned Methyltransferases inactive.
CCOc1ccc(C2c3cccn3-c3ccccc3CN2C(=O)Nc2cc(OC)cc(OC)c2)cc1 (stereo unspecified) was read as Methyltransferases inactive.
Screening CCCNC(=O)N1Cc2ccccc2-n2cccc2C1c1ccccc1 (stereo unspecified) returned Methyltransferases inactive.
`CCOc1ccccc1NC(=O)N1Cc2ccccc2-n2cccc2C1c1ccc(N(C)C)cc1` (stereo unspecified) gave Methyltransferases inactive.
CC1CCCC(O)CCC/C=C/c2cc(O)cc(O)c2C(=O)O1 (stereo unspecified) was read as Methyltransferases inactive.
COc1ccc(NC(=O)N2Cc3ccccc3-n3cccc3C2c2ccc(OC)c(OC)c2)cc1 (stereo unspecified) was read as Methyltransferases inactive.
For CC(N)c1cccc(Cl)c1Cl (stereo unspecified) the results were Methyltransferases active.
Screening Cc1cccc(NC(=O)N2Cc3ccccc3-n3cccc3C2C(C)C)c1C (stereo unspecified) returned Methyltransferases inactive.
CS(=O)(=O)NC[C@H]1C[C@@H]2CCN1C[C@@H]2CN1CCc2ccccc2C1 was read as Methyltransferases inactive.
CCOc1ccc(C2c3cccn3-c3ccccc3CN2C(=O)Nc2ccc(OC)c(OC)c2)cc1 (stereo unspecified) was read as Methyltransferases inactive.
For CCC1c2cccn2-c2ccccc2CN1C(=O)Nc1cccc(SC)c1 (stereo unspecified) the results were Methyltransferases inactive.
COC1CCCC(C)OC(=O)Cc2cc(O)cc(O)c2C(=O)C1 (stereo unspecified) was read as Methyltransferases inactive.
For CCC1c2cccn2-c2ccccc2CN1C(=O)Nc1ccc(C)cc1C (stereo unspecified) the results were Methyltransferases inactive.
NCCc1c[nH]c2ccccc12 was read as Methyltransferases active.
`CC1C/C=C/C(O)C(O)CC/C=C/c2cc(O)cc(O)c2C(=O)O1` (stereo unspecified) gave Methyltransferases inactive.
`CC(C)CCNC(=O)N1Cc2ccccc2-n2cccc2C1c1cccs1` (stereo unspecified) gave Methyltransferases inactive.
Screening CC1c2cccn2-c2ccccc2CN1C(=O)Nc1ccc(Br)cc1F (stereo unspecified) returned Methyltransferases inactive.
Screening CC(C)c1cccc(C(C)C)c1O returned Methyltransferases inactive.
`C[C@H]1CCC[C@H](O)CCC/C=C/c2cc(O)cc(O)c2C(=O)O1` gave Methyltransferases active.
Screening Cc1cccc(NC(=O)N2Cc3ccccc3-n3cccc3C2c2ccccc2)c1C (stereo unspecified) returned Methyltransferases inactive.
CCOc1ccccc1NC(=O)N1Cc2ccccc2-n2cccc2C1c1ccc(OC)c(OC)c1 (stereo unspecified) was read as Methyltransferases inactive.
CC(C)C1c2cccn2-c2ccccc2CN1C(=O)NCc1ccccc1 (stereo unspecified) was read as Methyltransferases inactive.
`C=C[C@H]1CN2CC[C@H]1C[C@@H]2CNC(=O)Nc1ccc(Br)cc1` gave Methyltransferases active and MTase-Glo ctr -30%[85.7 µM].
`COc1ccc(Cl)cc1NC(=O)N1Cc2ccccc2-n2cccc2C1c1ccccc1` (stereo unspecified) gave Methyltransferases inactive.
